The target of experiment [1] is Voltage-gated inwardly rectifying potassium channel KCNH2 (Homo sapiens) (UniProt Q12809). Kind of experiment: qHTS Assay for Small Molecule Inhibitors of the Human hERG Channel Activity (AID 588834).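 Further: lower thallium flux fluorescence means stronger hERG block; nearly all actives have a fitted effect of over 50% in size.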 Further: potency means the concentration at half of the fitted maximal effect. A digest of the protocol:
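Blockade is seen as reduced FluxOR thallium-flux fluorescence in U2OS cells expressing hERG from a BacMam construct, in Opti-MEM with 2% FCS. Concentration-response data fitted to the Hill equation for AC50.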
(In general: qHTS replaces the single test concentration by a dilution series.)

Experiment [2] deals with Glutaminase kidney isoform, mitochondrial (Homo sapiens) (UniProt O94925). Kind of experiment: qHTS for Inhibitors of Glutaminase (GLS): LOPAC Validation (AID 624146). Further: nearly all actives have a fitted effect of over 60% in size. Further: potency means the concentration at half of the fitted maximal effect. A digest of the protocol:
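hKGA; 45 mM KH2PO4 pH 8.2 + 0.02% Tween-20; cpd via pin tool; 1 mM Gln soln; GluOx/HRP/Amplex Red; RT 30 min; fluor. t0 & final.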

Experiment [3] is described as follows: qHTS of Trypanosoma Brucei Inhibitors: LOPAC Validation (AID 624147). In a few lines:
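Screened from lowest to highest concentration, compounds were pinned into TbPYK/substrate mixtures, and ADP (130 uM final) was added. Plates sat at room temperature for 45 min prior to Kinase-Glo Plus detection by luminescence.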

Experiment [4] deals with Glucagon-like peptide 1 receptor (Homo sapiens) (UniProt P43220). Kind of experiment: qHTS of GLP-1 Receptor Agonists: LOPAC Validation (AID 624148).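 Further: luminescence from a luciferase reporter switched on by cAMP; higher luminescence signal means agonism.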 A digest of the protocol:
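Agonism scored as increased luciferase luminescence driven by cAMP in HEK293 clones carrying GLP-1R. Cells settled 12 hours, received compound for 4-6 hr at 37 deg C, 5% CO2, and were read after 12 min detection reagent at RT.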

The nature of experiment [5]: qHTS of Nrf2 Activators: LOPAC Validation (AID 624149). In a few lines:
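Luminescence read-out of ARE-luciferase activation: AREc32_Fluc cells treated with compounds for 24 hr at 37 deg C, then lysed with Steady-Glo for 30 min at room temperature before reading.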

The nature of experiment [6]: HTS Assay for Allosteric Antagonists of the Human D2 Dopamine Receptor: Hit Validation in HTRF (AID 624455).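 Further: stable D1 dopamine receptor cell line scored for blocking the D1 response.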 In a few lines:
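First, antagonism was screened by calcium flux in a force-coupled, inducible Hek293 Trex D2 line challenged with EC80 dopamine. Hits then went into an HTRF assay in cells stably expressing D1, testing inhibition of the D1 response.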
(In general: In TR-FRET formats the signal depends on donor and acceptor labels being close together.)

Each structure is given as a SMILES string. Inconclusive results are not listed. Activity calls are given as the source filed them. The call rests on the fitted dose curve; in most records, active means well fitted curve in the direction sought with a large enough effect; inconclusive means small, poorly fitted or top-dose-only effect, or another doubt; inactive means no such curve, though single readings can be large; an effect the other way counts as inactive or inconclusive.

Glucagon-like peptide 1 receptor (Homo sapiens), sequence (P43220 whole entry, looked up): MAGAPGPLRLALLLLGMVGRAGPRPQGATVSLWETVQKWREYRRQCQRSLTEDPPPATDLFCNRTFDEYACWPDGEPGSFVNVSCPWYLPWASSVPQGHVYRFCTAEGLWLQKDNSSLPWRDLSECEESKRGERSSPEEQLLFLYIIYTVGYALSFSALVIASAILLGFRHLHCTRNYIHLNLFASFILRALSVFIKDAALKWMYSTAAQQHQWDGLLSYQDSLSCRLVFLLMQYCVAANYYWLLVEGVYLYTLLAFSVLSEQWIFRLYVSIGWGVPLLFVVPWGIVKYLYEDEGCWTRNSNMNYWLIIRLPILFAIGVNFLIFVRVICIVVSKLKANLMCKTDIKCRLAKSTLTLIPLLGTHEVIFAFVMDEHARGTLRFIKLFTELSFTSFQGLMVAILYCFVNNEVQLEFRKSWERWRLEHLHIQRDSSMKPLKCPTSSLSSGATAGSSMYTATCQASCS
Voltage-gated inwardly rectifying potassium channel KCNH2 (Homo sapiens), sequence (Q12809 whole entry, looked up): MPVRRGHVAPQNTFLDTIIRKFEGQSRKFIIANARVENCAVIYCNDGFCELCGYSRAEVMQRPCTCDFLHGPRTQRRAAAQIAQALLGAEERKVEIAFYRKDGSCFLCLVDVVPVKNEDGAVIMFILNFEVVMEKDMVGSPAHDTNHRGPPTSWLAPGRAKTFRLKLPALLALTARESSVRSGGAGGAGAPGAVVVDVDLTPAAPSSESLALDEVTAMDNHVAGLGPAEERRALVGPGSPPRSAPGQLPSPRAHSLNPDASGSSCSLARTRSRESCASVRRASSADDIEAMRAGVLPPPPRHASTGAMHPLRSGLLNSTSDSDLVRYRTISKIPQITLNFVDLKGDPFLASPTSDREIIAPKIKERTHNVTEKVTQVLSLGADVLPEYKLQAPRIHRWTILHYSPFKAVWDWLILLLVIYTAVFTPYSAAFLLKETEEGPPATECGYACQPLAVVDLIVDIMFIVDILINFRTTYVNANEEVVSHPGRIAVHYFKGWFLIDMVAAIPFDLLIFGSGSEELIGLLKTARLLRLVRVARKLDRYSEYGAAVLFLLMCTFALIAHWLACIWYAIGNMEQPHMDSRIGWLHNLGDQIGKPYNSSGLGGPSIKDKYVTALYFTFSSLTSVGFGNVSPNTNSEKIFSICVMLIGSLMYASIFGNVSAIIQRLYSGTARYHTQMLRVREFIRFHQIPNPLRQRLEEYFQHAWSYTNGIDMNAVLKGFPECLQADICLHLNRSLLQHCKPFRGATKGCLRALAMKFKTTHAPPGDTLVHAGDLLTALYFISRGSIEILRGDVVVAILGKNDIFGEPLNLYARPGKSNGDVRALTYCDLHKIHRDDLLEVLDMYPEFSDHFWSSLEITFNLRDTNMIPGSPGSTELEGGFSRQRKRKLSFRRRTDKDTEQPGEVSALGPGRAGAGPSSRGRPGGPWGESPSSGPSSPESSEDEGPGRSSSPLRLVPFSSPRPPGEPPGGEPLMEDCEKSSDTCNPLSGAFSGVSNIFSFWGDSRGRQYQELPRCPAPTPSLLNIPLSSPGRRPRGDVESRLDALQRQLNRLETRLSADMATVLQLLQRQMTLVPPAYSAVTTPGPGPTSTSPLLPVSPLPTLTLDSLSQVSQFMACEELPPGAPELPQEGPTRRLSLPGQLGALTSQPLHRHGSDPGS
Glutaminase kidney isoform, mitochondrial (Homo sapiens), sequence (O94925 whole entry, looked up, canonical isoform): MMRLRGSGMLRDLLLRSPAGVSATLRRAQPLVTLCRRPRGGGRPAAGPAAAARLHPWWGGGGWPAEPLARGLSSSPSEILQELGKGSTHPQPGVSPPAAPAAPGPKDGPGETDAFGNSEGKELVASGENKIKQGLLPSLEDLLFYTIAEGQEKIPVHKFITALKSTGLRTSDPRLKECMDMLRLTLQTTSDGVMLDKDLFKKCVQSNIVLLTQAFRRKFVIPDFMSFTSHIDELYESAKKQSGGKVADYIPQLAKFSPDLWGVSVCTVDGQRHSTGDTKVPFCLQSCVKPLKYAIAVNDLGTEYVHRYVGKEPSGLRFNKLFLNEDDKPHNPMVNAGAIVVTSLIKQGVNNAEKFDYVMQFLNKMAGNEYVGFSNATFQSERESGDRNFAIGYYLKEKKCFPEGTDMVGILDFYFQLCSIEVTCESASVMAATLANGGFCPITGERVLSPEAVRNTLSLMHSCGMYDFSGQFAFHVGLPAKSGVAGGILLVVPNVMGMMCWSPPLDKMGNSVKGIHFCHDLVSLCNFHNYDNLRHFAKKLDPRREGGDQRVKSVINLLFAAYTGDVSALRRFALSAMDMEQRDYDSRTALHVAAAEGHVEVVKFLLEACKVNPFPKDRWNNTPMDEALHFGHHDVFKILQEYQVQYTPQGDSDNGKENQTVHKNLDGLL

As for `CC(=O)O[C@H]1CC2(C)[C@@H](C[C@@H](O)[C@H]3[C@@]4(C)CC[C@@H](O)[C@@H](C)[C@@H]4CC[C@@]32C)C1=C(CCC=C(C)C)C(=O)O` (some centres undefined), the Potency result in experiment [1], in experiment [2], in experiment [3], in experiment [4], in experiment [5] and in experiment [6] was “inactive” in each case.
Regarding `Cn1c(=O)[nH]c2ncn(C)c2c1=O`, the Potency entry in experiment [1], in experiment [2], in experiment [3], in experiment [4], in experiment [5] and in experiment [6] was “inactive” each time.
With `NC1C=CC=C(C(=O)O)C1` (centres undefined), the Potency result in experiment [1], in experiment [2], in experiment [3], in experiment [4] and in experiment [6] was “inactive” throughout.
Consider `CC1CNCCN1S(=O)(=O)c1cccc2cnccc12` (centres undefined), for which the Potency result in experiment [1], in experiment [2], in experiment [3], in experiment [4] and in experiment [6] was “inactive” each time.
Turning to `COc1ccc2c(c1)c(CC(=O)O)c(C)n2C(=O)c1ccccc1`, the Potency result in experiment [1], in experiment [2], in experiment [3], in experiment [4] and in experiment [6] was “inactive” in each case.
Take `OC[C@H]1O[C@@H](n2cnc3cncnc32)[C@H](O)[C@@H]1O`: the Potency result in experiment [1], in experiment [2], in experiment [3], in experiment [4], in experiment [5] and in experiment [6] was “inactive” throughout.
Take `c1ccc(CN2CCC3(CCCc4ccccc43)CC2)cc1`: the Potency in experiment [1] was 3.98 µM (active). The Potency result in experiment [2], in experiment [3], in experiment [4] and in experiment [6] was “inactive” throughout.
For the compound `COc1cc(CC(=O)O)ccc1O`, the Potency entry in experiment [1], in experiment [3], in experiment [4], in experiment [5] and in experiment [6] was “inactive” in each case. In addition, the Potency in experiment [2] is 2.82 µM (active).
For `O=C(O)c1cccnc1C(=O)O`, the Potency entry in experiment [1], in experiment [2], in experiment [3], in experiment [4], in experiment [5] and in experiment [6] was “inactive” in each case.
On to `CCCn1c(=O)c2[nH]c(-c3ccc(S(=O)(=O)O)cc3)nc2n(CCC)c1=O`, for which the Potency entry in experiment [1], in experiment [2], in experiment [3], in experiment [4] and in experiment [6] was “inactive” each time.
Turning to `COc1ccccc1N1CCN(CCCCN2C(=O)c3ccccc3C2=O)CC1`, the Potency in experiment [1] was 2.24 µM (active). For the same compound, the Potency entry in experiment [2], in experiment [3], in experiment [4], in experiment [5] and in experiment [6] was “inactive” in each case.
As for `C=C(C)C1CC=C(C(=O)O)CC1` (centres undefined), the Potency result in experiment [1], in experiment [2], in experiment [3], in experiment [4] and in experiment [6] was “inactive” throughout.
With `CO/N=C(\C(=O)N[C@@H]1C(=O)N2C(C(=O)O)=C(CSc3nc(=O)c(O)nn3C)CSC12)c1csc(N)n1` (some centres undefined), the Potency entry in experiment [1], in experiment [2], in experiment [3], in experiment [4] and in experiment [6] was “inactive” throughout.
For the compound `NC1(C(=O)O)CCCCC1`, the Potency entry in experiment [1], in experiment [2], in experiment [3], in experiment [4], in experiment [5] and in experiment [6] was “inactive” each time.
As to `COc1cc(C(O)C(=O)O)ccc1O` (centres undefined), the Potency entry in experiment [1], in experiment [3], in experiment [4], in experiment [5] and in experiment [6] was “inactive” throughout. Besides, in experiment [2], the Potency was 2.82 µM (active).
With `CCC1(O)CC2CN(CCc3c([nH]c4ccccc34)[C@@](C(=O)OC)(c3cc4c(cc3OC)N(C=O)C3[C@]45CCN4CC=C[C@@](CC)([C@@H](OC(C)=O)[C@]3(O)C(=O)OC)[C@H]45)C2)C1` (some centres undefined), the Potency entry in experiment [1], in experiment [3], in experiment [4], in experiment [5] and in experiment [6] was “inactive” each time. The Potency in experiment [2] is 7.08 µM (active).
With `O=C(O)C1=CCNCC1`, the Potency result in experiment [1], in experiment [2], in experiment [3], in experiment [4] and in experiment [6] was “inactive” throughout.
On to `NC(N)=N[C@@H](CCC(=O)O)C(=O)O`, for which the Potency entry in experiment [1], in experiment [2], in experiment [3], in experiment [4] and in experiment [6] was “inactive” throughout.
In the case of `N=C(N)c1ccc(N)cc1`, the Potency result in experiment [1], in experiment [2], in experiment [3], in experiment [4], in experiment [5] and in experiment [6] was “inactive” each time.
Turning to `N#C/C(=C\c1ccc(O)c(O)c1)C(=O)NCCc1ccccc1`, the figures for the Potency in experiment [1] and in experiment [2] were 3.98 µM (active) and 1.12 µM (active), respectively. The Potency result in experiment [3], in experiment [4], in experiment [5] and in experiment [6] was “inactive” throughout.
With `O=c1cc(O)cc(/C=C/c2ccc(O)c(O)c2)o1`, the Potency result in experiment [1], in experiment [3], in experiment [4] and in experiment [6] was “inactive” throughout. Besides, in experiment [2], the Potency is 1.12 µM (active).
In the case of `NC(=O)CC[C@H](N)C(=O)O`, the Potency entry in experiment [1], in experiment [2], in experiment [3], in experiment [4] and in experiment [6] was “inactive” each time.
For the compound `O=C(O)c1cc(=O)cc(C(=O)O)[nH]1`, the Potency result in experiment [1], in experiment [2], in experiment [3], in experiment [4], in experiment [5] and in experiment [6] was “inactive” throughout.
As to `CCCCCCCCCC[Si](C)(C)CCC(=O)NC(Cc1ccc(C)cc1)c1ccccc1` (centres undefined), the Potency result in experiment [1], in experiment [2], in experiment [3], in experiment [4], in experiment [5] and in experiment [6] was “inactive” in each case.
As for `N=C(N)SCCN`, the Potency entry in experiment [1], in experiment [2], in experiment [3], in experiment [4] and in experiment [6] was “inactive” throughout.
Turning to `O=C(O)c1cc2cc(F)ccc2[nH]1`, the Potency result in experiment [1], in experiment [2], in experiment [3], in experiment [4], in experiment [5] and in experiment [6] was “inactive” each time.
On to `NC(N)=NC(N)=Nc1cccc(Cl)c1`, for which, in experiment [1], the Potency is 8.91 µM (active). Moreover, the Potency result in experiment [2], in experiment [3], in experiment [4], in experiment [5] and in experiment [6] was “inactive” throughout.
Turning to `O=[N+]([O-])c1cccc2cn[nH]c12`, the Potency result in experiment [1], in experiment [2], in experiment [3], in experiment [5] and in experiment [6] was “inactive” each time.
As to `O=C(OCCN1CCOCC1)C1(c2ccccc2)CCCCC1`, the Potency result in experiment [1], in experiment [2], in experiment [3], in experiment [5] and in experiment [6] was “inactive” throughout.
Turning to `Nc1ncnc2c1ncn2C1CCCC1`, the Potency result in experiment [1], in experiment [2], in experiment [4] and in experiment [6] was “inactive” each time.
For `C[C@@]1(C2CCCC2)Cc2cc(OCC(=O)O)c(Cl)c(Cl)c2C1=O`, the Potency result in experiment [1], in experiment [2], in experiment [3], in experiment [5] and in experiment [6] was “inactive” throughout.
For `O=C(O)C1=CCCNC1`, the Potency result in experiment [1], in experiment [2], in experiment [4], in experiment [5] and in experiment [6] was “inactive” in each case.
As for `CN[C@H](CC(=O)O)C(=O)O`, the Potency result in experiment [1], in experiment [2], in experiment [4], in experiment [5] and in experiment [6] was “inactive” in each case.

These data come from PubChem BioAssay (NCATS).
